Compounds with a hit are over-represented: about 5.4% of the library has one in this group of screens.
Mdm2 MdmX PPI = human Mdm2/MdmX binding inhibition; AID 485346; 330,000 tested, 3% active; O15151+Q00987; SaOS-2 split-luciferase Mdm2/MdmX complementation, luminescence; inhibition, % at 8 µM;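 active = inhibition of at least 50% at 8 µM in the primary screen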
Target sequence (O15151 whole entry, looked up): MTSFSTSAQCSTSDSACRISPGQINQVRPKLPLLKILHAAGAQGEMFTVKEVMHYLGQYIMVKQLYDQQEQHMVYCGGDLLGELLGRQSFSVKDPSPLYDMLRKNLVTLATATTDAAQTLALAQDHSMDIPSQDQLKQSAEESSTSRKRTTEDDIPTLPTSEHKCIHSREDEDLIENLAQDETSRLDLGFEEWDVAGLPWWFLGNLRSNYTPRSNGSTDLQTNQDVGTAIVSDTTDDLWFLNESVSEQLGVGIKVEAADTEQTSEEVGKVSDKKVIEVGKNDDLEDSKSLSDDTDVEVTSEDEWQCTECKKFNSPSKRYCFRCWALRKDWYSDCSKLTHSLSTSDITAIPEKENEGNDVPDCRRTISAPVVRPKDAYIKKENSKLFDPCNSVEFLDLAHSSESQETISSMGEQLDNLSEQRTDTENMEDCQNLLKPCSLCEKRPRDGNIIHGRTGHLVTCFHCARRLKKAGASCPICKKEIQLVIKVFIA
Target sequence (Q00987 whole entry, looked up): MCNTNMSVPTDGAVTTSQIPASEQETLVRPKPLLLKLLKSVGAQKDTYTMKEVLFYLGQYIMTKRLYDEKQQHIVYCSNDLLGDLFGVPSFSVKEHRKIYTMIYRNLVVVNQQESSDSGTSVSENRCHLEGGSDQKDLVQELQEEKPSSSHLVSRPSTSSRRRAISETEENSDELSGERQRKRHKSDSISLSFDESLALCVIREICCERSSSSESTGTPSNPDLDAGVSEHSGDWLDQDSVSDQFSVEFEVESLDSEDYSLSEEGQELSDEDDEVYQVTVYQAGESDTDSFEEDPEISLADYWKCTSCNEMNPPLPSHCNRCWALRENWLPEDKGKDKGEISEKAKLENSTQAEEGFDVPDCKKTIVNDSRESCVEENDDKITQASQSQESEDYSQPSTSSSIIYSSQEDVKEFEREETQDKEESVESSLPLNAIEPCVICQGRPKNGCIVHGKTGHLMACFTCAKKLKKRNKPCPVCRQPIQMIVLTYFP
SKKanGAS inh = blocks kanamycin growth of S. pyogenes SKKanGAS strain; BacTiter-Glo, 6 h; inhibition, % at 7.5 µM; 300,000 tested, 1.3% active; AID 1662;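 active = mean replicate score, as percent of positive control median, at least 50; inconclusive = mean below 50 but one replicate at or above 50; inactive = mean and every replicate below 50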;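 note: strain carries kanamycin resistance gene driven by streptokinase promoter and grows in 40 µg/ml kanamycin; loss of luminescence reflects streptokinase promoter inhibition or plain growth inhibition; 0% = median of DMSO wells and 100% = positive control at its reference dose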
Beta cell apopt = beta cell apoptosis inhibition. INS-1E cytokine-induced death, ATP luminescence, 48 h; percent of positive-control rescue, neutral wells zero. protection from apoptosis, % (concentration not given with the values). 300,000 tested, 0.8% active. AID 435005;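 active = Every replicate reaches about 75%, or at least half do and their mean reaches it too, limit read from the data; inconclusive = At least half of replicates reach the limit but their mean does not; inactive = Under half of replicates reach the limit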;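 note: 0% = cytokine-treated negative control wells and 100% = positive control rescue; higher means more ATP so stronger rescue from cytokine killing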
CSC inhib = cancer stem cell inhibition; cancer stem cell-like cells viability, luminescence; inhibition, % at 7.5 µM; 300,000 tested, 1.1% active; AID 2717; in the data active = inhibition above about 75%; inconclusive = no clear call, values can overlap the other calls; tested in HMLE shEcad cells
MPTP block = permeability transition pore inhibition; AID 602449; 360,000 tested, 1.4% active; inhibition, % at 10 µM; isolated mouse mitochondria, Ca2+ swelling absorbance, 30 min;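 active = inhibition of 50% or more, scaled per plate between neutral and stimulator controls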;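 note: 0% = DMSO wells given calcium and 100% = 1 mM EGTA wells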
Calb FLC = C. albicans growth modulation with fluconazole; C. albicans CaCi-2 (fluconazole-resistant clinical isolate) + fluconazole, Alamar Blue growth, 48 h; growth inhibition, % (test concentration not listed); 300,000 tested, 0.57% active; AID 1979;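 active = growth inhibition above about 58% in most replicates, limit read from the data, passing the limit was not always enough; inconclusive = exactly half the replicates above a set limit; inactive = most replicates below a set limit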;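 note: all wells also contain fluconazole at 8 µg/ml as a sub-toxic cotreatment; 0% = median of DMSO wells and 100% = median of geldanamycin control wells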
Mdm2-MdmX conf = confirmation of human Mdm2/MdmX interaction inhibitors. inhibition, % at 8 µM. Mdm2-MdmX binding, luminescent assay. 10,000 tested, 55% active. shares compounds with Mdm2 MdmX PPI; in the data active = inhibition above about 40%
FLuc counter = counter-screen for Mdm2/MdmX inhibitors: full-length luciferase. shares compounds with Mdm2 MdmX PPI. SaOS-2 full-length luciferase counterscreen, luminescence. inhibition, % at 8 µM. 6,200 tested, 77% active;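 active = mean inhibition at 8 µM reaching about 37%, which flags the compound as non-specific, limit read from the data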;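 note: p53-null SaOS-2 cells with luciferase driven by a doxycycline-inducible promoter; compound on cells about two nights before reading with doxycycline added after day one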
* = called active by the depositor.

What do the screens show for `CN(C(=O)c1ccc(S(=O)(=O)c2cccc(Cl)c2)c([N+](=O)[O-])c1)C1CCCCC1`?
Mdm2 MdmX PPI: 73*; SKKanGAS inh: -12; Beta cell apopt: -9; CSC inhib: 47; MPTP block: 48; Calb FLC: -2; Mdm2-MdmX conf: 60*; FLuc counter: 29

How did CCC(=O)NC(=S)Nc1ccc(NC(=O)c2cc3ccccc3o2)c(OC)c1 do in these assays?
Mdm2 MdmX PPI: 54*; SKKanGAS inh: 2; Beta cell apopt: 0; CSC inhib: 9; MPTP block: 2; Calb FLC: 26; Mdm2-MdmX conf: -3

What do the screens show for `CCN1CCN(CC(=O)Nc2cc(C(F)(F)F)ccc2OCCOC)CC1`?
Mdm2 MdmX PPI: 0; SKKanGAS inh: -14; Beta cell apopt: 9; CSC inhib: 12; MPTP block: 2; Calb FLC: 2

What do the screens show for `C#CCOCCOCCOCCNc1nc(N2CCN(C(=O)CCCCCCCCCCNC(=O)[C@H]([C@@H](C)CC)n3cc(CCCCCN)nn3)CC2)nc(N2CCN(C(=O)CCCCCCCCCCNC(=O)[C@H](CO)n3cc(CCCCCN)nn3)CC2)n1`?
Mdm2 MdmX PPI: 90*; Beta cell apopt: 56; CSC inhib: 3; MPTP block: -4; Mdm2-MdmX conf: 1

What do the screens show for `C[C@@H](C(=O)NNC(=O)c1ccc(Cl)cc1)N1C(=O)C2CC=CCC2C1=O` (some centres not stated)?
Mdm2 MdmX PPI: 4; Beta cell apopt: 0; CSC inhib: -19; MPTP block: 0

How did COc1cc2c(cc1OC)C1C/C(=N\O)C(CC(C)C)CN1CC2 (configuration not stated) do in these assays?
Mdm2 MdmX PPI: 13; SKKanGAS inh: 3; Beta cell apopt: 1; CSC inhib: 2; MPTP block: 1

How did Cc1ccc(-c2nn(-c3cc(N4CCNCC4)ccc3[N+](=O)[O-])c(=O)c3ccccc23)cc1 do in these assays?
Mdm2 MdmX PPI: 100*; SKKanGAS inh: -1; Beta cell apopt: 6; CSC inhib: 20; MPTP block: -3; Calb FLC: 12; Mdm2-MdmX conf: 29

Results for CCc1ccc(OCCNC(=O)c2ccc(S(=O)(=O)N(C)C)cc2)cc1 ?
Mdm2 MdmX PPI: -14; SKKanGAS inh: -18; Beta cell apopt: 0; CSC inhib: -4; MPTP block: 0; Calb FLC: 4

What do the screens show for `CCn1c(Oc2ccccc2F)nc2c1c(=O)n(C)c(=O)n2C`?
Mdm2 MdmX PPI: 68*; SKKanGAS inh: 22; Beta cell apopt: -14; CSC inhib: -8; MPTP block: 1; Calb FLC: 7; Mdm2-MdmX conf: 66*; FLuc counter: 23

Results for COc1cc(C(=O)NNC(=O)c2cc(C)[nH]n2)cc(OC)c1OC ?
Mdm2 MdmX PPI: 7; SKKanGAS inh: -1; Beta cell apopt: 1; CSC inhib: -8; MPTP block: 2; Calb FLC: -13

Results for S=C(NCCCc1ccccc1)Nc1ccccc1 ?
Mdm2 MdmX PPI: 4; Beta cell apopt: 1; CSC inhib: 3; MPTP block: 0; Calb FLC: -37

What do the screens show for `O=[N+]([O-])c1ccc2nc(Cl)nc(-c3ccccc3)c2c1`?
Mdm2 MdmX PPI: 96*; SKKanGAS inh: 2; Beta cell apopt: 3; CSC inhib: -11; MPTP block: 1; Calb FLC: -2; Mdm2-MdmX conf: 66*; FLuc counter: 54*

Results for Cc1cc(NC(=O)c2cc(-c3ccccc3C)nc3ccccc23)no1 ?
Mdm2 MdmX PPI: 21; SKKanGAS inh: 14; Beta cell apopt: 0; CSC inhib: 1; MPTP block: 1; Calb FLC: -12

How did COC(=O)CN1C(=O)C(C)(C)Oc2ccc(C(=O)NC3CC3)cc21 do in these assays?
Mdm2 MdmX PPI: 8; SKKanGAS inh: -7; Beta cell apopt: 1; CSC inhib: -9; MPTP block: -1; Calb FLC: 0

Results for COc1ccc(OC)c(-n2c(-c3cc(-c4ccccc4)n[nH]3)n[nH]c2=S)c1 ?
Mdm2 MdmX PPI: 17; SKKanGAS inh: 4; Beta cell apopt: -5; CSC inhib: -14; MPTP block: 1; Calb FLC: 11

What do the screens show for `CC(NC(=O)c1ccccc1O)c1ccccc1` (configuration not stated)?
Mdm2 MdmX PPI: -4; SKKanGAS inh: 2; Beta cell apopt: -7; CSC inhib: -9; MPTP block: 0; Calb FLC: -1

What do the screens show for `Cc1sc2nc(CSc3ccc([N+](=O)[O-])c(C(F)(F)F)c3)[nH]c(=O)c2c1C`?
Mdm2 MdmX PPI: 17; SKKanGAS inh: 9; Beta cell apopt: -5; CSC inhib: 14; MPTP block: 9; Calb FLC: -1

How did Cc1cc(=O)c2ccc(C(F)(F)F)cc2[nH]1 do in these assays?
Mdm2 MdmX PPI: 18; SKKanGAS inh: -1; Beta cell apopt: -5; CSC inhib: -3; MPTP block: 1; Calb FLC: 5

What do the screens show for `COc1ccc(S(=O)(=O)N2CCN(S(=O)(=O)c3ccc4c(c3)OCCO4)CC2)cc1`?
Mdm2 MdmX PPI: 58*; SKKanGAS inh: -6; Beta cell apopt: 0; CSC inhib: 1; MPTP block: -5; Calb FLC: -2; Mdm2-MdmX conf: 15

What do the screens show for `Cc1csc(CN(C)C(=O)CC2C(=O)NCCN2Cc2ccc(F)c(F)c2)n1` (configuration not stated)?
Mdm2 MdmX PPI: -1; SKKanGAS inh: 1; Beta cell apopt: -5; CSC inhib: 0; MPTP block: 0; Calb FLC: 14

What do the screens show for `Nc1nc(F)nc2c1ncn2[C@@H]1O[C@H](CO)[C@@H](O)[C@H]1O`?
Mdm2 MdmX PPI: 99*; SKKanGAS inh: -8; Beta cell apopt: 94*; CSC inhib: 59; MPTP block: -2; Mdm2-MdmX conf: 100*; FLuc counter: 3

How did Cc1cc(C[n+]2ncsc2N)c2ncccc2c1 do in these assays?
Mdm2 MdmX PPI: 99*; SKKanGAS inh: -16; Beta cell apopt: -4; CSC inhib: -7; MPTP block: 2; Calb FLC: -4; Mdm2-MdmX conf: 17

How did Cc1sc2ncnc(Sc3nnnn3-c3ccc(Cl)cc3)c2c1C do in these assays?
Mdm2 MdmX PPI: 101*; SKKanGAS inh: inconclusive; Beta cell apopt: 3; CSC inhib: 31; MPTP block: 6; Calb FLC: -5; Mdm2-MdmX conf: 79*; FLuc counter: 54*

Results for O=C(c1ccc(-c2ccccc2)cc1)N1CCN(c2nc3ccccc3o2)CC1 ?
MPTP block: 4

High-throughput results: PubChem, several laboratories
